Among the data in PubChem BioAssay (NCI) are growth values, retold here.

Compounds without any hit were thinned out: in the full panel of roughly 83,000, 20% have a hit.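 A percent growth of 40 corresponds to 60% growth inhibition; 0 means no net growth; -100 means all cells died. Active threshold: below 10.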 A number with no mark means an inactive call. Activity calls are given as the source filed them.

In this assay the test system is HL-60(TB) leukemia. Kind of assay: NCI-60 one-dose screen, 48 h (100 = growth as untreated, 0 = no growth, -100 = all killed). The following applies: 10 µM unless noted.
Take `COc1ccc(C(=O)/C=C/c2ccccc2)cc1S(N)(=O)=O`: the growth is 64.2%. As to `C=C1CC[C@@H]2C(C)(C)[C@H](O)CC[C@@]2(C)[C@@H]1COc1ccc2ccc(=O)oc2c1`, the growth was 46.4%. On to `CCN(Cc1cccc(S(=O)(=O)[O-])c1)c1ccc(C(=C2C=CC(=[N+](CC)Cc3cccc(S(=O)(=O)O)c3)C=C2)c2ccccc2S(=O)(=O)O)cc1`, for which the growth is 104%.

On to `C=C1CC[C@@]2(C#N)[C@H]3[C@H](CC[C@@H]2C)[C@@H](C)C[C@@H](CC(C)(C)C#N)[C@H]13`, for which the growth is 21.8%. To `C1=C\COCc2cc(ccc2OCCN2CCCC2)Nc2nccc(n2)-c2cccc(c2)COC/1` belongs -34.6% (active). `Cc1cc(C)on1`: the growth is 76.3%.

For `C=C(C)[C@@H]1CC[C@]2(C(=O)O)CC[C@]3(C)[C@H](CC[C@@H]4[C@@]5(C)C[C@@H](CC#Cc6ccc(Br)cc6)C(=O)C(C)(C)[C@@H]5CC[C@]43C)[C@@H]12`, the growth was 47.7%. Then `COc1cccc(-c2nc3cc(NC(=O)c4ccc(Cl)c(C#N)c4)ccc3o2)c1`, with 100%. To `COc1ccc2nc(NC(=O)c3cc(-c4ccc(F)cc4)n4nc(-c5ccccc5)cc4n3)sc2c1` belongs 98.7%. To `COC(=O)[C@]12CC[C@@H](C)[C@H](C)[C@@H]1C1=CC[C@@H]3[C@@]4(C)C(C=O)=C[C@@](C)(COC(C)=O)[C@@H]4C(=O)C[C@@]3(C)[C@]1(C)CC2` belongs 29.8%; to `Cc1ccc2c(n1)C(=O)C(Cl)=C(Nc1ccc(N3CCN(C)CC3)cc1)C2=O`, -46.7% (active).
